Compound activity (PubChem BioAssay)
An excerpt weighted towards active compounds, which were near 11% of everything screened.
FLuc inh: Firefly luciferase inhibition profiling of diverse chemical library using quantitative high-throughput screening | actives 2.5% (n = 76,000) | Luciferin 4-monooxygenase (Photinus pyralis), P08659 | purified P. pyralis luciferase, luminescence, biochemical | Potency, µM (series often up to 115 µM), hits mostly inhibitors; note: nearly all actives have a fitted effect of over 65% in size
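Inhibitors were tested against purified firefly luciferase in a biochemical, low-substrate format (both substrates at 10uM) and luminescence measured with a CCD imager.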
HEK cytotox: Cytotoxic Profiling in HEK 293 Cell Line of Diverse Libraries Using Quantitative High-Throughput Screening; HEK 293 viability, ATP luminescence (CellTiter-Glo), 48-72 h; Potency, µM (top dose mostly 115 µM), for the others: at the top dose activity change, negative = cytotoxicity, actives largely listed as inhibitors; actives 6.6% (n = 94,000); AID 1345083, 2018; note: nearly all actives have a fitted effect of over 60% in size
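qHTS cytotoxicity; HEK 293, 250 cells/well; compound pinned; 48 or 72 hr, 37 degree Celsius, 5% CO2, 95% humidity; CellTiter-Glo, 10 min RT; luminescence (ATP).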
NIH3T3 tox: Cytotoxic Profiling in NIH 3T3 Cell Line of Diverse Libraries Using Quantitative High-Throughput Screening | NIH 3T3 viability, CellTiter-Glo ATP luminescence, 48-72 h | Potency, µM (highest dose often 96.7 µM), without a hit: at the top dose activity change, negative = cytotoxicity, usual class: inhibitors | actives 4.3% (n = 94,000) | AID 1345082, 2018; note: nearly all actives have a fitted effect of over 55% in size
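Mouse fibroblast NIH 3T3 cells, 400 per well, received compound via pintool and were incubated for 48 or 72 hr prior to CellTiter-Glo ATP luminescence measurement.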
NPR1 antag: Natriuretic polypeptide receptor (hNpr1) antagonism - Primary qHTS. Atrial natriuretic peptide receptor 1 (Homo sapiens), P16066. HEK293 hNpr1 GloSensor cGMP, ANP-stimulated luminescence. Potency, µM (top dose mostly 46.3 µM), for the others: at the top dose activity change, negative = inhibition, hits mostly inhibitors. actives 1.6% (n = 76,000); calls by dose curve; note: nearly all actives have a fitted effect of over 60% in size
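HEK293 cells stably expressing human Npr1 and cGMP GloSensor pGS-40F, loaded 2 h with 2% GloSensor reagent, given compound 30 min at room temperature. Luminescence read before and 20 min after 0.1 nM hNppA.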
An asterisk follows results filed as active; [ ] = remark or other dose. Unless noted, calls come from the whole dose curve; as a rule, active = well fitted curve in the direction sought with a large enough effect; inconclusive = small, poorly fitted or top-dose-only effect, or another doubt; inactive = no such curve, though single readings can be large; an effect the other way counts as inactive or inconclusive. % is set by controls: 0 for no effect and ±100 for the full control effect; potency is the fitted concentration of half-maximal effect.

`O=C(Nc1ccccc1)c1cnc2n1CCN(CC1CCCC1)CC2` gave FLuc inh inactive, HEK cytotox -22%[172 µM], NIH3T3 tox inconclusive and NPR1 antag 1%[70.6 µM].
For Cc1nn(-c2ccccc2)c2c1C(C(C)C)N(C1CN(C(=O)c3ccccc3)C1)C2=O (centres undefined) the results were HEK cytotox 45µM* and NIH3T3 tox inconclusive.
Screening O=[S+]([O-])(NC1CCN(c2ccnc3ccnn23)CC1)c1cccc(C(F)(F)F)c1 returned HEK cytotox 45µM* and NIH3T3 tox inconclusive.
COc1ccc(C(=O)NC2CCN(Cc3cccc(-c4ccc(SC)cc4)c3)CC2)cc1 was read as HEK cytotox 2% and NIH3T3 tox -20%.
Screening c1ccc(-c2cnc(Nc3ccncc3)c3c2CCO3)cc1 returned FLuc inh 28µM*, HEK cytotox 79µM*, NIH3T3 tox 45µM* and NPR1 antag 25µM*.
Cc1ccc(NC(=O)C2CCN(C(=O)c3ncn4c3COC(c3ccc(F)cc3)C4)CC2)c(C)c1 (centres undefined) was read as FLuc inh 35µM*, HEK cytotox 1%, NIH3T3 tox inactive and NPR1 antag -4%.
Screening Cc1cc2nc(CO[C@H]3CN(Cc4ccc(S(C)(=O)=O)cc4)C[C@H]3F)[nH]c2cc1C returned FLuc inh 56µM*, HEK cytotox inconclusive, NIH3T3 tox -21%[174 µM] and NPR1 antag -19%[70.6 µM].
Screening Cc1ccc(C2Cn3cnc(C(=O)N4CCC(C(=O)NCc5cc(F)ccc5F)CC4)c3CO2)cc1 (centres undefined) returned FLuc inh 40µM*, HEK cytotox -4%, NIH3T3 tox -4% and NPR1 antag 2%.
CC(C)NC(=O)c1nc(-c2ccc(Cl)nc2)c2ccccn12 was read as HEK cytotox inconclusive and NIH3T3 tox 35µM*.
`CCC(=O)N1CCC2(CC1)C(OC)C(=O)N2CC1CC1` (centres undefined) gave FLuc inh inactive, HEK cytotox -2%, NIH3T3 tox inactive and NPR1 antag -3%.
COc1ccccc1CCC(=O)N1CCC(Cc2nc(-c3ccc(F)cc3)no2)CC1 was read as FLuc inh inactive, HEK cytotox inconclusive, NIH3T3 tox inconclusive and NPR1 antag inconclusive.
For COc1ccc(Cn2cc(-c3ccc(F)c(C(N)=O)c3)cn2)cc1 the results were FLuc inh inactive, HEK cytotox inconclusive, NIH3T3 tox inconclusive and NPR1 antag -1%.
`COC1CCCN(c2cc(-c3ccc(Cl)cc3)nc3c(C)noc23)C1` (centres undefined) gave FLuc inh inactive, HEK cytotox 56µM*, NIH3T3 tox inconclusive and NPR1 antag 1%[70.6 µM].
For O=C(Nc1cccc(C(F)(F)F)c1)c1cnc2c(c1)N(C(=O)Cc1cccc(C(F)(F)F)c1)CCC2 the results were FLuc inh inactive, HEK cytotox 25µM*, NIH3T3 tox inconclusive and NPR1 antag -24%.
`Cc1cccc(C(=O)N2CCCC(c3noc(COc4ccccc4F)n3)C2)c1` (centres undefined) gave FLuc inh inactive, HEK cytotox inconclusive, NIH3T3 tox inconclusive and NPR1 antag -24%.
COc1ccc(CNC(=O)c2cc(-c3ccc(C(F)(F)F)cc3)nc3c2cnn3C)cc1 was read as HEK cytotox -32% and NIH3T3 tox inconclusive.
COc1ccc(F)cc1-c1ccc(CN2CCC(NC(=O)C3CCCCC3)C2)cc1 (centres undefined) was read as HEK cytotox 45µM* and NIH3T3 tox 32µM*.
For Cc1nn(-c2ccccc2)c2c1C(C(C)C)N(C1CCCN(C(=O)c3ccccc3F)C1)C2=O (centres undefined) the results were HEK cytotox 35µM* and NIH3T3 tox inconclusive.
Screening COc1ccc(CC(=O)N[C@H]2C[C@@H](c3nc(-c4ccc5ccccc5c4)no3)N(C)C2)cc1 returned FLuc inh 40µM*, HEK cytotox -13%, NIH3T3 tox -5% and NPR1 antag -16%.
For Cc1nn(-c2ccccc2)c2c1C(C1CC1)N(C1CN([S+](C)(=O)[O-])C1)C2=O (centres undefined) the results were HEK cytotox -9% and NIH3T3 tox -29%.
Screening CC(C)CNC(=O)c1ccc2c(c1)C1(CCN(C)C1)CN2CC1CC1 (centres undefined) returned FLuc inh inactive, HEK cytotox inconclusive, NIH3T3 tox inconclusive and NPR1 antag -1%[70.6 µM].
